AMPAR-TARP mod: GluA2-stargazin AMPA receptor complex modulation | O88602+P19491 | HEK293 GluA2+stargazin, membrane potential dye (FDSS), glutamate EC50; hits were called plate by plate, in both directions | calls only at 30 µM | actives 3.5% (n = 40,000) | AID 1259245;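 active = any of four per-well response measures lying three or more SD from its plate-wide compound average, in either direction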
GIRK2 act: Activators of human GIRK2-containing channels. P48051. HEK293 GIRK2/NPY4 cells, thallium flux fluorescence. activation (% efficacy), % for hits at 37.5 µM. 34,000 tested, under 10 active. AID 1259324;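 active = primary screen hit, no activity in plain HEK293 cells, and in GIRK2-only cells above 5% efficacy rising with concentration; inactive = the rest, including fluorescent compounds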;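 also: efficacy is normalized control-subtracted fluorescence 15 s after thallium addition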
Large screens that a line does not name were inactive. Shown is part of a subset that was picked to be rich in hits.

COc1ccc(NC(=O)NCCNc2ccc(Nc3cc(C)ccn3)nn2)cc1OC	none (no result: AMPAR-TARP mod)
O=C1S/C(=C\c2ccc([N+](=O)[O-])cc2)C(=O)N1c1ccc(F)cc1	none
Cn1c(=O)[nH]c(=O)c2c1nc(N1CCN(CC(N)=O)CC1)n2CCCc1ccccc1	AMPAR-TARP mod active (no result: GIRK2 act)
Cc1ccc(N2CC(C(=O)NCC(O)(c3ccco3)C3CC3)CC2=O)cc1C (stereo not given)	none
O=C(Nc1cccc([N+](=O)[O-])c1)c1ccc(=O)n(Cc2ccccc2F)c1	AMPAR-TARP mod active
CCn1c(=NC(=O)c2cccc(S(=O)(=O)C(C)C)c2)sc2cc(C(=O)OC)ccc21	none
CCCCSc1ccnc2c1c(=O)n(C)c(=O)n2C	AMPAR-TARP mod active (no result: GIRK2 act)
COc1ccc(Cl)cc1NC(=O)NCC1CCN(C(=O)Nc2ccc(F)cc2)CC1	none
O=C(NCc1ccccc1)C1CC(=O)N(CCN2CCN(S(=O)(=O)c3ccccc3)CC2)C1 (stereo not given)	none (no result: GIRK2 act)
COc1cccc(NC(=O)Cn2c(=O)c(CNc3ccc(C)cc3)cc3ccc(OC)cc32)c1	none
CC1CCN(C(=O)CSc2ccnc3c2c(=O)n(C)c(=O)n3C)CC1	none (no result: GIRK2 act)
N#Cc1ccc(NC(=O)CSc2ncc(S(=O)(=O)c3cccs3)c(N)n2)cc1	AMPAR-TARP mod active
COc1ccc(CCC(=O)N2CCC(c3ccsc3)CC2)cc1	AMPAR-TARP mod active
CCOC(=O)CCC(=O)N1CCN(Cc2nc(-c3cccc(OC)c3)cs2)CC1	none
O=C(c1ccc(Br)o1)N(C(=O)N1CCCCC1)c1ccc(Cl)cc1	AMPAR-TARP mod active (no result: GIRK2 act)
COc1cccc(C(=O)NCC(O)(c2cccs2)C2CC2)c1OC (stereo not given)	none
CC(C)N(Cc1ccccc1)C(=O)C(=O)c1c[nH]c2ccccc12	none (no result: GIRK2 act)
CCOc1ccc(-c2nc(COC(=O)c3nnn(-c4ccc(OC)cc4)c3C)c(C)o2)cc1	none (no result: GIRK2 act)
N#Cc1nc(-c2ccc(S(=O)(=O)N3CCCCCC3)cc2)oc1NCCCn1ccnc1	AMPAR-TARP mod active
COc1ccc(CC(=O)NCC(c2cccc3ccccc23)N2CCOCC2)cc1 (stereo not given)	none
O=C(Nc1sccc1-c1nc2ccccc2s1)c1c[nH]c2ccccc12	none
CCCOc1ccc(S(=O)(=O)Nc2ccc3c(c2)NC(=O)C(C)(C)CO3)cc1	AMPAR-TARP mod active (no result: GIRK2 act)
O=C(NCC(O)(c1ccccc1)C(F)(F)F)c1cccc(C(F)(F)F)c1 (stereo not given)	AMPAR-TARP mod active
CC1CN(CC(O)COc2cccc3ccccc23)CC(C)O1 (stereo not given)	none (no result: GIRK2 act)
Cc1cnc2c(c1SCC(=O)N(C(C)C)C(C)C)c(=O)n(C)c(=O)n2C	none
Cc1ccc(NC(=O)c2ccc(=O)n(Cc3cccc([N+](=O)[O-])c3)c2)cc1C	none
COc1ccc(-c2ccc(=O)n(CCNS(=O)(=O)c3ccc(F)c(Cl)c3)n2)cc1	none (no result: GIRK2 act)
CCCn1c(C2CC(=O)N(CCc3ccccc3)C2)nc2ccccc21 (stereo not given)	AMPAR-TARP mod active (no result: GIRK2 act)
CC1(C)CS(=O)(=O)N(c2ccc(Cl)c(C(=O)Nc3ccc4c(c3)OCO4)c2)C1=O	none
COc1ccc(NC(=O)C(=O)NCC(c2ccc(F)cc2)N2CCOCC2)c(OC)c1 (stereo not given)	none
O=S(=O)(NCC#CCN1CCc2ccccc2C1)c1ccc2ccccc2c1	none
O=C1/C(=C/c2ccc(Cl)c(Cl)c2)Oc2cc(O)ccc21	none (no result: GIRK2 act)
O=C(CSc1ncnc2c1[nH]c1ccccc12)Nc1ccccc1Cl	none
O=C(NC1CCCCCC1)c1n[nH]c2ccccc12	none (no result: GIRK2 act)
COc1cccc(NC(=O)CN2N=NC3C(=O)N(c4ccc(F)c(Cl)c4)C(=O)C32)c1 (stereo not given)	none (no result: GIRK2 act)
CCOC(CNC(=O)C(=O)Nc1ccc(N2CCCCS2(=O)=O)cc1)OCC	AMPAR-TARP mod active (no result: GIRK2 act)
CCOc1ccc(C(C)C)cc1S(=O)(=O)NCCOc1ccc(-c2ccccc2)nn1	AMPAR-TARP mod active
O=C(Nc1c2c(nn1-c1nc3ccccc3s1)CCC2)c1ccc([N+](=O)[O-])o1	none
O=C(Cn1c(-c2cnccn2)nc2ccccc21)N1CCN(c2ccccc2F)CC1	none
Cc1csc(-c2cc3ccc(OC(=O)CCCCl)cc3oc2=O)n1	AMPAR-TARP mod active (no result: GIRK2 act)
CN1C(=O)C(C)(C)COc2cc(NC(=O)c3ccc4nsnc4c3)ccc21	AMPAR-TARP mod active
COCC(C)(O)CNC(=O)c1cc2cccc(OC)c2o1 (stereo not given)	none
Cc1cc(Br)c2nc(-c3ccncc3)oc(=O)c2c1	AMPAR-TARP mod active
Cc1ccc(S(=O)(=O)N2CCCc3cc(NC(=O)Oc4ccccc4)ccc32)cc1	AMPAR-TARP mod active (no result: GIRK2 act)
COc1cc(C(=O)Nc2nnc(-c3cc(C)n(C)n3)o2)cc(OC)c1OC	AMPAR-TARP mod active

High-throughput results: PubChem BioAssay, several laboratories
